Data taken from PubChem BioAssay (Tox21).
Results filed as inconclusive are left out. Entries that show only a call come without a potency. Activity calls are given as the source filed them. Unless noted, the call rests on the fitted dose curve; in most records, active means well fitted curve in the direction sought with a large enough effect in the repeat runs; inconclusive means weak or mixed curves; inactive means no such curve, though single readings can be large; an effect the other way counts as inactive or inconclusive.

Tests used:
[1] = molecular target: Retinoic acid receptor RXR-alpha (Homo sapiens) (UniProt P19793); assay: qHTS assay to identify small molecule agonists of the RXR signaling pathway (AID 1159527; calls by dose curve; further: nearly all actives have a fitted effect of over 35% in size)
Outline: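 Reporter activation is measured as beta-lactamase activity via FRET substrate cleavage (emission 460/530 nm) in HEK 293T cells expressing an RXR-alpha-driven bla construct, following 16 hr compound exposure at 37 C.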

[2] = qHTS assay to identify small molecule agonists of the RXR signaling pathway - cell viability counter screen (AID 1159529); further: series mostly up to about 77 µM; nearly all actives have a fitted effect of over 50% in size
Outline: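 Tox21 10K compounds were tested for cytotoxicity against GeneBLAzer RXR-alpha HEK 293T cells grown in 2% charcoal-stripped FBS. Exposure lasted 16 hr at 37 C, 5% CO2; viability read by CellTiter-Glo luminescence.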

[3] = qHTS assay to identify small molecule antagonists of the retinoid acid receptor (RAR) signaling pathway - cell viability counter screen (AID 1159551); further: nearly all actives have a fitted effect of over 35% in size
Outline: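 Viability of C3RL4 cells is quantified from ATP by luminescence after 6 h treatment at 37 C with compounds and 1 uM retinol.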

[4] = qHTS assay to identify small molecule antagonists of the retinoic acid receptor (RAR) signaling pathway (AID 1159552; further: nearly all actives have a fitted effect of over 50% in size; further: potency means the concentration at half of the fitted maximal effect)
Outline: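 Overnight-plated C3RL4 reporter cells get compound, then retinol to 1 uM final; plates sit 6 hr at 37 C, 5% CO2. A luciferase reagent is added and light output recorded after 30 min at room temperature.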

[5] = qHTS assay to identify small molecule agonists of the retinoic acid receptor (RAR) signaling pathway (AID 1159553); further: potency means the concentration at half of the fitted maximal effect
Outline: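 Compounds dissolved in DMSO were pinned onto C3RL4 cells seeded the previous day, and plates were held 6 hr at 37 C. RARE-driven luciferase output was then read by luminescence.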

[6] = qHTS assay to identify small molecule antagonists of the estrogen related receptor (ERR) signaling pathway from Tox21 library - cell viability counter screen (AID 1224834); further: nearly all actives have a fitted effect of over 30% in size
Outline: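 In this quantitative HTS format, ERR cells receive compounds in DMSO and are incubated for 17.5 h at 37 C. Live-cell protease activity is then detected with CellTiter-Fluor.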

[7] = molecular target: Luciferin 4-monooxygenase (Photinus pyralis) (UniProt P08659); assay: qHTS assay to identify small molecule inhibitors of firefly luciferase (AID 1224835); further: nearly all actives have a fitted effect of over 25% in size; further: potency means the concentration at half of the fitted maximal effect
Outline: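 Biochemical qHTS: compounds run as interplate titrations against purified firefly enzyme, with D-luciferin and ATP each at its KM concentration. Light output recorded by CCD imaging.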

[8] = qHTS assay to identify small molecule agonists of the constitutive androstane receptor (CAR) signaling pathway - cell viability counter screen (AID 1224836); further: series mostly up to about 92 µM; nearly all actives have a fitted effect of over 45% in size
Outline: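 Fluorescence from CellTiter-Fluor indicates live cells after 23 h exposure. The human hepatoma line expresses hCAR and a CYP2B6-2.2kb reporter. Incubation medium contains 0.75 uM PK11195 (final).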

[9] = qHTS assay to identify small molecule antagonists of the constitutive androstane receptor (CAR) signaling pathway - cell viability counter screen (AID 1224837); further: series mostly up to about 92 µM; nearly all actives have a fitted effect of over 45% in size
Outline: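 In quantitative HTS format, compounds at 15 concentrations were applied to HepG2 cells double-transfected with hCAR and CYP2B6-2.2kb under 50 nM CITCO stimulation; live-cell protease activity was read after 23 hr via CellTiter-Fluor.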

[10] = molecular target: Nuclear receptor subfamily 1 group I member 3 (Homo sapiens) (UniProt Q14994); assay: qHTS assay to identify small molecule antagonists of the constitutive androstane receptor (CAR) signaling pathway (AID 1224838); further: nearly all actives have a fitted effect of over 40% in size
Outline: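 CITCO-stimulated (50 nM final) HepG2 cells stably transfected with hCAR and CYP2B6-2.2kb luciferase were exposed to compounds at 15 concentrations for 24 h at 37 C/5% CO2. A luciferase reagent was added and luminescence recorded after 30 min.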

[11] = molecular target: Nuclear receptor subfamily 1 group I member 3 (Homo sapiens) (UniProt Q14994); assay: qHTS assay to identify small molecule agonists of the constitutive androstane receptor (CAR) signaling pathway (AID 1224839); further: nearly all actives have a fitted effect of over 15% in size; further: potency means the concentration at half of the fitted maximal effect
Outline: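 Stable hCAR/CYP2B6-2.2kb HepG2 line in DMEM with 10% FBS; compounds (15 concentrations) and 0.75 uM PK11195 final, 24 h at 37 C/5% CO2, then ONE-Glo luminescence after 30 min.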

[12] = qHTS assay to identify small molecule antagonists of the estrogen related receptor signaling pathway with the pleiotropic PPARgamma coactivator (PGC) from Tox21 10K library - cell viability counter screen (AID 1224840; active means well fitted cell-killing curve with a large enough effect in the repeat runs, not every such curve was filed as active; further: nearly all actives have a fitted effect of over 40% in size)
Outline: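 Viability counter screen, PGC/ERR cells: 17.5 h compound exposure at 37 C, CellTiter-Fluor fluorescence endpoint.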

[13] = molecular target: Thyrotropin receptor (Homo sapiens) (UniProt P16473); assay: qHTS assay to identify small molecule agonists of the thyroid stimulating hormone receptor (TSHR) signaling pathway (AID 1224843; calls by dose curve; further: nearly all actives have a fitted effect of over 45% in size)
Outline: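 Agonist-mode screen: TSHR HEK293 cells received test chemicals for half an hour at room temperature, then HTRF cAMP detection reagents for one hour prior to fluorescence measurement. Each chemical ran as a 15-concentration series, triplicated.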

[14] = qHTS assay to identify small molecule antagonists of the estrogen related receptor signaling pathway with the pleiotropic PPARgamma coactivator (PGC) from Tox21 10K library (AID 1224841; call rule not given here; further: actives are mostly falling curves and most rising ones were filed inactive; nearly all actives have a fitted effect of over 50% in size; further: potency means the concentration at half of the fitted maximal effect)
Outline: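 In the PGC/ERR line, DMSO solutions of test chemicals are pin-delivered to 2,000 cells/well six hours after dispensing. Following eighteen hours' incubation, One-Glo reagent is added and luminescence recorded.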

[15] = qHTS assay to identify small molecule agonists of the estrogen related receptor signaling pathway with the pleiotropic PPARgamma coactivator (PGC) from Tox21 10K library (AID 1224842); further: nearly all actives have a fitted effect of over 15% in size
Outline: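 PGC/ERR reporter cell line, 2,000 cells per well, incubated 6 h at 37 C before 23 nL compound in DMSO was added. After 18 h at 37 C, One-Glo luminescence read following 30 min at room temperature.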

Chain of Thyrotropin receptor (Homo sapiens) (P16473 whole entry, looked up): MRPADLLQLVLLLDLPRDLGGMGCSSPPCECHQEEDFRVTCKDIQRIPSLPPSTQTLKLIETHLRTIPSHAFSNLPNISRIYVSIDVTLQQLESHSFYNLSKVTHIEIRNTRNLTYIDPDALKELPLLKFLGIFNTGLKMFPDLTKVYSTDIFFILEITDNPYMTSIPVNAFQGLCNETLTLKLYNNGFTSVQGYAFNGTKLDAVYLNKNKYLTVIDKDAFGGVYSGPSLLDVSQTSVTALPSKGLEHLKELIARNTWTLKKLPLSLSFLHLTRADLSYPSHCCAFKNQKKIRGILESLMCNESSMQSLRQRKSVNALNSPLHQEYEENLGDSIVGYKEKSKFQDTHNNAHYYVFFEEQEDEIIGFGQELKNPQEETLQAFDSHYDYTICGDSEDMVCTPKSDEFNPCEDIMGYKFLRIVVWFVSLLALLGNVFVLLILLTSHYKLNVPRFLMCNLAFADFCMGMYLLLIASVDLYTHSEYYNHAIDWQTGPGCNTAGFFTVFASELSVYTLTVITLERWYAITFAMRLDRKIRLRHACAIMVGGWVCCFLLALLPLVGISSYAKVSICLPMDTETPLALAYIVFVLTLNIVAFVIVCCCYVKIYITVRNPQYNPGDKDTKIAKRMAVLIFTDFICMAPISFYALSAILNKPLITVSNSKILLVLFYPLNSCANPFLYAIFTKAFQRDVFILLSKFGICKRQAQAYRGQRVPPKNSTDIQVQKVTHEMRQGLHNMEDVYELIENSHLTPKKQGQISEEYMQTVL
Chain of Luciferin 4-monooxygenase (Photinus pyralis) (P08659 whole entry, looked up): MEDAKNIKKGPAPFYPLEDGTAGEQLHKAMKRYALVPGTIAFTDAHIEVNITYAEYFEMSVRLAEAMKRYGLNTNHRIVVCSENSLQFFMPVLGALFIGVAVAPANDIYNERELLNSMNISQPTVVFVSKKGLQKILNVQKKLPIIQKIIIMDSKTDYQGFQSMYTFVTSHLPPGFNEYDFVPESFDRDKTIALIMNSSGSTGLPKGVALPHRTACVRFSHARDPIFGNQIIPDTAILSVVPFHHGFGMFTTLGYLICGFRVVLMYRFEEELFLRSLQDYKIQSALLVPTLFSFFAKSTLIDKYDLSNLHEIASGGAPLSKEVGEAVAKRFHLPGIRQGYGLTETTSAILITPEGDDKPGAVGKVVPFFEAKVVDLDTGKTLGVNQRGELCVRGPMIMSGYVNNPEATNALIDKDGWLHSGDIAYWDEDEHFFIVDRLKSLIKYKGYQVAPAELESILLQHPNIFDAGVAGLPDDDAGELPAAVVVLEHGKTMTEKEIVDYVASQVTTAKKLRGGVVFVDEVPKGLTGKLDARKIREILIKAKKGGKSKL
Chain of Nuclear receptor subfamily 1 group I member 3 (Homo sapiens) (Q14994 whole entry, looked up): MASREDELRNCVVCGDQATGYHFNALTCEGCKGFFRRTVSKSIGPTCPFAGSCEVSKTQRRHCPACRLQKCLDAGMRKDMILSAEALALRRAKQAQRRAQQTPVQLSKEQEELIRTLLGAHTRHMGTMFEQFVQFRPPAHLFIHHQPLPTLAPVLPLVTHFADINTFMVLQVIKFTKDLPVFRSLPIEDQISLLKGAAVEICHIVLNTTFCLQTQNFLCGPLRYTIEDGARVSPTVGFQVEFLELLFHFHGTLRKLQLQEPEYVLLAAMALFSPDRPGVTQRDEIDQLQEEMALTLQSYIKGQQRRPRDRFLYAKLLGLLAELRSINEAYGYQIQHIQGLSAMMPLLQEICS
Chain of Retinoic acid receptor RXR-alpha (Homo sapiens) (P19793 whole entry, looked up): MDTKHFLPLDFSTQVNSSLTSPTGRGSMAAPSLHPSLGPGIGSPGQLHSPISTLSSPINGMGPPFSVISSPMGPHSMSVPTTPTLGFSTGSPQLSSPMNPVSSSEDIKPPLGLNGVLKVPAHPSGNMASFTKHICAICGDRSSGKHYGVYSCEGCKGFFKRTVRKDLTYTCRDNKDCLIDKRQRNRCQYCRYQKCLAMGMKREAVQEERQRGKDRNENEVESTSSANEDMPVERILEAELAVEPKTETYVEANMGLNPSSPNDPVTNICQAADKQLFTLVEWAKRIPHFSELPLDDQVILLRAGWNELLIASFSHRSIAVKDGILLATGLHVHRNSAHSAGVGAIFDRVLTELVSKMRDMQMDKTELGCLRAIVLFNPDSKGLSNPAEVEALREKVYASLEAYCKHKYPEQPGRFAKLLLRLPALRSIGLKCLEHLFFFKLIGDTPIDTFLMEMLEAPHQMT

Structure (SMILES) | Potency [1] | Potency [2] | Potency [3] | Potency [4] | Potency [5] | Potency [6] | Potency [7] | Potency [8] | Potency [9] | Potency [10] | Potency [11] | Potency [12] | Potency [13] | Potency [14] | outcome [15]
COC(=O)c1ccccc1S(=O)(=O)NC(=O)N(C)c1nc(C)nc(OC)n1 | inactive | inactive | inactive | inactive | inactive | inactive | inactive | inactive | inactive | inactive | inactive | inactive |  |  | 
ClC(Cl)Br | inactive | inactive | inactive | inactive | inactive | inactive | inactive | inactive | inactive |  | inactive | inactive | inactive |  | 
CCN(CC)C(C)C(=O)c1ccccc1 (centres undefined) | inactive | inactive | inactive | inactive | inactive |  | inactive | inactive | inactive | inactive |  | inactive | inactive |  | 
CC(Cl)(Cl)[N+](=O)[O-] | inactive | inactive | inactive | inactive | inactive |  | inactive | inactive | inactive | inactive | inactive | inactive | inactive | inactive | inactive
ClCCCN1CCN(c2cccc(Cl)c2)CC1 | inactive | inactive | inactive | inactive | inactive | inactive | inactive |  | inactive |  |  | inactive |  | inactive | inactive
O=C1CN2CCOC2(c2ccccc2Cl)c2cc(Cl)ccc2N1 (centres undefined) | inactive | inactive | inactive | inactive | inactive | inactive | inactive | inactive | inactive | inactive |  | inactive | inactive |  | 
ClC(Cl)C(Cl)Cl | inactive | inactive | inactive | inactive | inactive | inactive | inactive | inactive | inactive | inactive | inactive | inactive |  |  | 
CNC(=O)Oc1ccccc1C1OCCO1 | inactive | inactive | inactive | inactive | inactive | inactive | inactive | inactive | inactive | inactive | inactive | inactive |  | inactive | inactive
N#CC(Cl)(Cl)Cl | inactive | inactive | inactive | inactive | inactive | inactive | inactive | inactive | inactive | inactive | inactive | inactive |  |  | 
c1coc(-c2nc3ccccc3[nH]2)c1 | inactive | inactive | inactive | inactive | 3.86 µM (active) | inactive | 28.3 µM (active) | inactive | inactive | inactive | 7.7 µM (active) | inactive | inactive |  | 
COc1cccc(C(=O)NN(C(=O)c2cc(C)cc(C)c2)C(C)(C)C)c1C | inactive | inactive | inactive | inactive | inactive |  | inactive |  |  | inactive | inactive | inactive | inactive | inactive | 
CN(N=O)C(N)=O | inactive | inactive | inactive | inactive |  | inactive | inactive | inactive | inactive | inactive | inactive | inactive |  |  | 
CCN(CC)CCOC(=O)C(C)(c1ccccc1)c1ccccc1 | inactive | inactive | inactive | inactive | inactive | inactive | inactive | inactive | inactive |  |  | inactive | inactive | inactive | inactive
ClCC(Cl)(Cl)Cl | inactive | inactive | inactive | inactive | inactive |  | inactive | inactive |  | inactive | inactive | inactive |  |  | 
CCCCCCBr | inactive | inactive | inactive | inactive | inactive | inactive |  | inactive |  | inactive | inactive | inactive | inactive |  | 
OC(c1ccc(F)cc1)(c1cncnc1)c1ccccc1Cl (centres undefined) | inactive | inactive | inactive | inactive | inactive | inactive | inactive | inactive | inactive | inactive | inactive | inactive |  |  | 
C=CC1CC=CCC1 (centres undefined) | inactive | inactive | inactive | inactive | inactive | inactive | inactive | inactive | inactive | inactive | inactive | inactive | inactive |  | 
CC1COC2(c3ccccc3Cl)c3cc(Cl)ccc3NC(=O)CN12 (centres undefined) | inactive | inactive | inactive | 29.8 µM (active) | inactive |  | inactive | inactive | inactive |  | inactive |  | inactive | 21.1 µM (active) | 
O=C1OC(=O)C2C1C1(Cl)C(Cl)=C(Cl)C2(Cl)C1(Cl)Cl (centres undefined) | inactive | inactive | inactive | inactive | inactive |  | inactive | inactive | inactive | inactive |  | inactive | inactive |  | 
CC(C)[N+](=O)[O-] | inactive | inactive | inactive | inactive | inactive | inactive | inactive | inactive | inactive | inactive | inactive |  | inactive |  | 
CCN(CC)c1nc(C)cc(OP(=S)(OC)OC)n1 | inactive | inactive | inactive | inactive | inactive | inactive | inactive | inactive |  | inactive | 48.6 µM (active) | inactive | inactive |  | 
COC(=O)COc1ccc(Cl)cc1Cl | inactive | inactive | inactive | inactive | inactive | inactive |  | inactive |  |  |  | inactive |  | inactive | 
